PPC-1+TRAIL kill: compounds killing PPC-1 cancer cells with TRAIL present, primary screen, TRAIL potentiator project, ATPLite luminescence, uHTS | PPC-1 cells + TRAIL, ATPLite viability luminescence | cell killing (% activity), % at 4 µM or 5 µM | hit rate 0.41% among 220,000;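 active = cell killing above 50% in the first pass at 4 µM, then a duplicate retest at 5 µM averaging 50% or more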;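 note: plate controls were cells with TRAIL plus DMSO for no effect and medium-only wells lacking cells for full effect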
SENP7 inh: SENP7 protease inhibitors, primary screen, biochemical, luminescence, uHTS; Sentrin-specific protease 7 (Homo sapiens), Q9BQF6; recombinant SENP7, Z-RLRGG-aminoluciferin luminescence, 40 min; inhibition, % at 5 µM; hit rate 1.5% among 330,000; AID 434973, 2010;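 active = inhibition above about 50% at the single test dose, limit read from the data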;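 note: plate controls were DMSO with enzyme for no effect and no enzyme buffer wells for full effect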
Target sequence (Q9BQF6 706-1050 limits assumed): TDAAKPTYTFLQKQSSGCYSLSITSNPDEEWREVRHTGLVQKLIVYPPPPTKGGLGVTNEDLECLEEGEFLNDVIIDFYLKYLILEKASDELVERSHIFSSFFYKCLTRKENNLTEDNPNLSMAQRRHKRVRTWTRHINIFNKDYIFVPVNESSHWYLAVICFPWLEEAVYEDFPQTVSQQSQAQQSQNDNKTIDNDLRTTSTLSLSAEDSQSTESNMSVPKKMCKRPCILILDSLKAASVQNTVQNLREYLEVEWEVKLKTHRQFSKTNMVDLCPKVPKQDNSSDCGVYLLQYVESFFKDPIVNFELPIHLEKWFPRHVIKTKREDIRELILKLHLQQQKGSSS
SENP8 block-1: human SENP8 protease inhibitors, primary screen, biochemical, fluorescence, Nedd8 protein substrate, uHTS. recombinant SENP8. inhibition, % at 20 µM. AID 602440, 2012. hit rate 0.64% among 360,000. Sentrin-specific protease 8 (Homo sapiens), Q96LD8; in the data active = inhibition mostly above about 40%, no sharp cut-off; inactive = mostly below about 27%
SENP8 block-2: SENP8 protease inhibitors, primary screen, biochemical, luminescence; inhibition, % at 10 µM; hit rate 1.2% among 330,000; purified SENP8, Z-RLRGG-aminoluciferin cleavage; AID 2540, 2010; in the data active = inhibition above about 50%
SENP6 block: SENP6 protease inhibitors, primary screen, biochemical, luminescence, uHTS | hit rate 1.8% among 330,000 | inhibition, % at 10 µM | Recombinant SENP6 catalytic domain, aminoluciferin luminescence;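 active = inhibition above about 50% at the single tested dose, limit read from the data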;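 note: plate controls were DMSO wells with enzyme for no effect and DMSO wells lacking enzyme for full effect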
TRAIL sens C8: viability loss with TRAIL in NB7+C8 cells, primary screen, TRAIL sensitizer project, cell-based, ATPlite luminescence; inhibition (viability loss, TRAIL sensitization), % at 10 µM; hit rate 1% among 360,000; AID 624354, 2012;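 active = compounds causing at least 50% loss of cell viability in the single-dose screen, relative to plate controls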
SENP8 conf: SENP8 protease inhibitors, retest, confirmation, biochemical, luminescence, single concentration; inhibition, % at 12.5 µM; hit rate 40% among 6,200; shares compounds with SENP7 inh; Recombinant SENP8, Z-RLRGG-aminoluciferin luminescence, 60 min;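 active = mean inhibition across replicates above about 50%, limit read from the data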
SENP6 conf: SENP6 protease inhibitors, confirmation, biochemical, luminescence, single concentration. shares compounds with SENP7 inh. recombinant SENP6, Z-RLRGG-aminoluciferin luminescence. inhibition, % at 12.5 µM. hit rate 58% among 6,200. AID 488915, 2010
SENP7 confirm: SENP7 protease inhibitors, retest, confirmation, biochemical, luminescence, single concentration; hit rate 69% among 6,200; shares compounds with SENP7 inh; inhibition, % at 12.5 µM; recombinant SENP7, Z-RLRGG-aminoluciferin luminescence, 40 min
Casp3 SENP sel: caspase-3 protease inhibitors, confirmation, selectivity assay for SENP inhibitor project, biochemical, single concentration. shares compounds with SENP7 inh. purified caspase-3, Z-DEVD-aminoluciferin luminescence, 60 min. inhibition, % at 12.5 µM. hit rate 60% among 6,200. AID 488918, 2010;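 active = mean inhibition above about 50%, limit read from the data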;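 note: plate controls were enzyme with DMSO for no effect and wells without caspase-3 for full effect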
Target sequence (P42574 28-227 limits assumed): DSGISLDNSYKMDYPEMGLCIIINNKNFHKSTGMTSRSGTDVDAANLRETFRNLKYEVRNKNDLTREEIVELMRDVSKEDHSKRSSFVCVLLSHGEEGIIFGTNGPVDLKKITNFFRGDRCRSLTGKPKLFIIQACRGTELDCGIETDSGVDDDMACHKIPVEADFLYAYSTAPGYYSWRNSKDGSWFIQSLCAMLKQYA
SENP luc ctr: interferes with luciferase luminescence in SENP counter-screen | shares compounds with SENP7 inh | Pre-incubated SENP8/Z-RLRGG-aminoluciferin, luciferase luminescence interference | inhibition, % at 12.5 µM | hit rate 39% among 6,200 | AID 488919;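 active = mean inhibition above about 50% when retested at one dose, limit read from the data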;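 note: plate controls were DMSO wells with completed reaction for no effect and substrate without enzyme for full effect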
Active calls of the source: *; · = no result given. An excerpt weighted towards active compounds, which were near 3% of everything screened.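 Rule for the calls, unless noted: active = mean inhibition above about 50% in the one-dose retest (limit read from the data); inactive = the rest.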

SMILES	PPC-1+TRAIL kill	SENP7 inh	SENP8 block-1	SENP8 block-2	SENP6 block	TRAIL sens C8	SENP8 conf	SENP6 conf	SENP7 confirm	Casp3 SENP sel	SENP luc ctr
Cc1ccc(NC(=O)CN2C(=O)NC(Cc3c[nH]c4ccccc34)C2=O)cc1 (stereo not drawn)	·	-4	6	-16	-7	1	·	·	·	·	·
Cc1ccc(-c2cc(N)n3nc(-c4ccc(C)cc4)cc3n2)cc1	13	8	-429	1	-4	1	·	·	·	·	·
Oc1ccc(/C=N/Nc2cccc3cccnc23)c(O)c1	6	77*	-22	82*	89*	19	73*	89*	99*	65*	20
COc1cccc(CN=C2Nc3ccccc3CS2)c1	0	33	4	34	48	0	·	·	·	·	·
Cc1cc2nc(C3CCCCC3)c(Cc3ccccc3)n2c(C)c1Br	·	·	7	·	·	12	·	·	·	·	·
N#Cc1c(C(F)(F)F)cc(-c2ccc(Cl)cc2)[nH]c1=O	-12	23	-313	69*	51*	0	-26	13	39	16	41
O=C(Nc1sc2c(c1C(=O)O)CCCCC2)c1ccco1	37	88*	-134	93*	97*	33	96*	97*	101*	96*	95*
O=C(Nc1nnc(Cc2ccccc2F)s1)Nc1ccccc1F	·	85*	0	-4	15	-16	10	11	5	0	0
CCC(C(=O)NC1CCCC1)n1c(C2CCCC2)nc2ccccc21 (stereo not drawn)	·	·	16	·	·	-1	·	·	·	·	·
Cc1ccccc1OCc1nc2ccccc2n1C	·	72*	10	79*	-5	10	45	80*	96*	86*	82*
CN(N)c1nc(-c2ccccc2)nnc1C(F)(F)F	-6	7	32	5	-10	-17	·	·	·	·	·
O=C(O)c1ccc(N/N=C/c2c[nH]c3ccccc23)cc1	·	100*	-279	98*	97*	18	98*	100*	102*	96*	97*
Cc1ccc2nc(-c3cccc(NC(=O)c4ccco4)c3)[nH]c2c1	40	95*	-33	87*	92*	42	2	93*	101*	89*	92*
COc1ccc2c(CC(=O)OCC(=O)Nc3sc4c(c3C#N)CCC(C)C4)coc2c1 (stereo not drawn)	6	12	11	-3	13	6	·	·	·	·	·
O=C1c2ccccc2S(=O)(=O)c2cc(N3CCOCC3)ccc21	·	69*	-141	46	62*	66*	26	20	25	34	18
CC(C)(C)c1cc(S(=O)(=O)CCc2ccncc2)cc(C(C)(C)C)c1F	·	1	17	-10	-39	-16	·	·	·	·	·
COCCNc1ncnc2c1cnn2Cc1ccccc1Cl	·	2	14	5	2	-1	·	·	·	·	·
CC(OC(=O)c1ccc(Br)o1)C(=O)Nc1ccc2c(c1)OCCO2 (stereo not drawn)	·	10	4	-3	0	-11	·	·	·	·	·
O=C(/C=C/Nc1ccc(Br)cn1)c1cccc(OC(F)F)c1	·	62*	-263	49	40	29	15	31	34	17	1
Cc1ccc(C)c(C2C(=O)c3ccccc3C2=O)c1	·	-4	10	-12	-17	-7	·	·	·	·	·
CCOC(=O)C(/C(N)=N/C(=O)Nc1ccccc1)=C(\C)O	2	1	11	44	64*	2	16	57*	88*	80*	8
COc1cc(/C=N/N2CCOCC2)ccc1OC(=O)c1ccco1	5	70*	-2	40	60*	-7	60*	57*	88*	67*	77*
O=[N+]([O-])c1ccc(/C=N/Nc2ccccn2)cc1	·	15	30	-18	-12	1	·	·	·	·	·
O=C(Nc1ncc([N+](=O)[O-])s1)c1ccco1	·	92*	16	91*	92*	3	93*	93*	102*	98*	66*
COC(=O)c1ccc(CC2(C)C(=O)Nc3ccc(-c4cccc(C(F)(F)F)c4)cc32)o1 (stereo not drawn)	·	·	11	·	·	-11	·	·	·	·	·
SMILES	PPC-1+TRAIL kill	SENP7 inh	SENP8 block-1	SENP8 block-2	SENP6 block	TRAIL sens C8	SENP8 conf	SENP6 conf	SENP7 confirm	Casp3 SENP sel	SENP luc ctr
COc1ccc2c(c1)CCc1c(C(=O)NCC(C)C)noc1-2	11	51*	14	29	71*	-7	25	44	81*	57*	18
NCCNC(=O)c1ncsc1-c1cccc(F)c1	·	4	9	-4	-4	7	·	·	·	·	·
Cc1cccc(/C(N)=N/OC(=O)Cc2ccccc2)c1	13	-13	2	-12	8	2	·	·	·	·	·
CC(C(=O)NN)c1ccc([N+](=O)[O-])cc1 (stereo not drawn)	-6	2	14	-2	15	14	·	·	·	·	·
COC(=O)C1=C(C)N(C)C(=O)NC1c1c(OC)ccc2ccccc12 (stereo not drawn)	·	9	18	-5	-24	17	·	·	·	·	·
c1ccc(-c2nc(C3CCCCC3)no2)cc1	2	34	13	12	59*	-6	-5	-1	57*	13	5
O=C(COC(=O)COc1ccccc1)Nc1ncc([N+](=O)[O-])s1	·	76*	13	88*	91*	-2	90*	89*	99*	92*	90*
Fc1ccc(Nc2ccc3ccccc3n2)c(F)c1	28	99*	-415	95*	95*	40	98*	99*	103*	95*	93*
COc1c(F)c(F)c(C(=O)Nc2ccc(N3CCN(C(C)=O)CC3)c(Cl)c2)c(F)c1F	11	2	12	3	-11	10	·	·	·	·	·
COc1ccc(NC(=O)c2ccccc2)cc1	·	58*	15	41	51*	29	31	32	78*	79*	57*

Source: PubChem
